Laboratory results: PubChem BioAssay AID1159580 (chemical genetic matrix, 2015)
Values joined by “and” are separate entries in the source; they are usually repeats but may differ in a detail not shown here. Identical values can stand only once. In all, about 5,500 compounds went through this assay and about 2,000 (36%) were called active. Another 18% or so got no clear call; they are omitted. No stated cut-off is given here; in the data, active means normalized growth mostly below about 0.91 (no sharp cut-off); inconclusive means no clear call, values can overlap the other calls; inactive means mostly above about 0.92. Some of the results follow.

Test: chemical genetic growth profiling, strain panel (AID 1159580);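 further: tested at 20 µM; growth read once vehicle control cultures reached saturation at 30 °C; 1 = growth at the plate median or of vehicle wells; lower values mean less growth of the strain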
Conditions: growth OD

Measured: normalized growth

COc1ccc(Cc2nccc3cc(OC)c(OC)cc23)cc1OC
inactive: S. cerevisiae deletion strains, locus YJR066W, strain TOR1, active compounds read low 0.975 | S. cerevisiae deletion strains, locus YJR075W, strain HOC1, active compounds read low 0.995 | S. cerevisiae deletion strains, locus YKL009W, strain mrt4, active compounds read low 0.984 | S. cerevisiae deletion strains, locus YKL068W, active compounds read low 0.999 | S. cerevisiae deletion strains, locus YKL085W, strain MDH1 (second series), active compounds read low 0.991 | S. cerevisiae deletion strains, locus YKL085W, strain MDH1, active compounds read low 0.991 | S. cerevisiae deletion strains, locus YKL160W, strain elf1, active compounds read low 1.02 | S. cerevisiae deletion strains, locus YKL190W, strain CNB1, active compounds read low 1.01 | S. cerevisiae deletion strains, locus YKR001C, strain vps1, active compounds read low 0.961 | S. cerevisiae deletion strains, locus YKR026C, strain gcn3, active compounds read low 1 | S. cerevisiae deletion strains, locus YKR091W, strain srl3, active compounds read low 0.998 | S. cerevisiae deletion strains, locus YLL001W, strain dnm1, active compounds read low 1.01 | S. cerevisiae deletion strains, locus YLL026W, active compounds read low 1 | S. cerevisiae deletion strains, locus YLL041C, strain sdh2, active compounds read low 1 | S. cerevisiae deletion strains, locus YLR027C, strain aat2, active compounds read low 0.994 | S. cerevisiae deletion strains, locus YLR039C, strain RIC1, active compounds read low 1 | S. cerevisiae deletion strains, locus YLR058C, strain SHM2, active compounds read low 1.02 | S. cerevisiae deletion strains, locus YLR102C, strain apc9, active compounds read low 0.988 | S. cerevisiae deletion strains, locus YLR113W, strain HOG1, active compounds read low 0.975 | S. cerevisiae deletion strains, locus YLR221C, strain rsa3, active compounds read low 1.01 | S. cerevisiae deletion strains, locus YLR258W, strain gsy2, active compounds read low 1 | S. cerevisiae deletion strains, locus YLR262C, strain YPT6 (second series), active compounds read low 1.01 | S. cerevisiae deletion strains, locus YLR262C, strain YPT6, active compounds read low 1.01 | S. cerevisiae deletion strains, locus YLR268W, strain sec22, active compounds read low 0.967 | S. cerevisiae deletion strains, locus YLR320W, strain mms22, active compounds read low 1.01 | S. cerevisiae deletion strains, locus YLR330W, strain CHS5, active compounds read low 1.01 | S. cerevisiae deletion strains, locus YLR342W, strain FKS1 (second series), active compounds read low 0.996 | S. cerevisiae deletion strains, locus YLR342W, strain FKS1, active compounds read low 1.01 | S. cerevisiae deletion strains, locus YLR357W, strain rsc2, active compounds read low 0.972 | S. cerevisiae deletion strains, locus YLR370C, strain arc18, active compounds read low 0.992 | S. cerevisiae deletion strains, locus YLR371W, strain rom2, active compounds read low 0.999 | S. cerevisiae deletion strains, locus YLR384C, strain iki3, active compounds read low 1 | S. cerevisiae deletion strains, locus YLR418C, strain cdc73, active compounds read low 0.933 | S. cerevisiae deletion strains, locus YML016C, strain PPZ1, active compounds read low 1.01 | S. cerevisiae deletion strains, locus YML032C, strain rad52, active compounds read low 0.977 | S. cerevisiae deletion strains, locus YML120C, strain ndi1, active compounds read low 1 | S. cerevisiae deletion strains, locus YML124C, strain tub3, active compounds read low 0.988 | S. cerevisiae deletion strains, locus YMR058W, strain fet3, active compounds read low 1.01 | S. cerevisiae deletion strains, locus YMR078C, strain ctf18, active compounds read low 0.991 | S. cerevisiae deletion strains, locus YMR125W, strain sto1, active compounds read low 0.994 | S. cerevisiae deletion strains, locus YMR129W, active compounds read low 0.998 | S. cerevisiae deletion strains, locus YMR205C, strain PFK2, active compounds read low 1.02 | S. cerevisiae deletion strains, locus YMR223W, strain ubp8, active compounds read low 0.987 | S. cerevisiae deletion strains, locus YMR231W, strain pep5, active compounds read low 1.01 | S. cerevisiae deletion strains, locus YMR307W, strain GAS1, active compounds read low 0.988 and 0.997 | S. cerevisiae deletion strains, locus YNL067W, strain RPL9B, active compounds read low 1.01 | S. cerevisiae deletion strains, locus YNL071W, strain lat1, active compounds read low 1 | S. cerevisiae deletion strains, locus YNL128W, strain TEP1, active compounds read low 1.01 and 0.977 | S. cerevisiae deletion strains, locus YNL153C, strain GIM3, active compounds read low 1.01 | S. cerevisiae deletion strains, locus YNL175C, strain NOP13, active compounds read low 0.988 | S. cerevisiae deletion strains, locus YNL183C, strain NPR1, active compounds read low 0.946 | S. cerevisiae deletion strains, locus YNL197C, strain WHI3, active compounds read low 0.996 | S. cerevisiae deletion strains, locus YNL209W, strain ssb2, active compounds read low 1 | S. cerevisiae deletion strains, locus YNL224C, strain SQS1, active compounds read low 0.993 | S. cerevisiae deletion strains, locus YNL233W, strain BNI4, active compounds read low 1.02 | S. cerevisiae deletion strains, locus YNL248C, strain rpa49, active compounds read low 0.992 | S. cerevisiae deletion strains, locus YNL250W, strain rad50, active compounds read low 0.985 | S. cerevisiae deletion strains, locus YNL271C, strain bni1, active compounds read low 0.982 | S. cerevisiae deletion strains, locus YNL298W, strain CLA4, active compounds read low 0.999 | S. cerevisiae deletion strains, locus YNL307C, strain MCK1, active compounds read low 0.98 | S. cerevisiae deletion strains, locus YNL322C, strain KRE1 (second series), active compounds read low 1.01 | S. cerevisiae deletion strains, locus YNR049C, strain mso1, active compounds read low 0.999 | S. cerevisiae deletion strains, locus YNR052C, strain pop2, active compounds read low 0.986 | S. cerevisiae deletion strains, locus YOL006C, strain TOP1, active compounds read low 1.02 | S. cerevisiae deletion strains, locus YOL012C, strain htz1 1.11 | S. cerevisiae deletion strains, locus YOL147C, strain pex11, active compounds read low 0.988 | S. cerevisiae deletion strains, locus YOR001W, strain rrp6, active compounds read low 0.965 | S. cerevisiae deletion strains, locus YOR061W, strain CKA2, active compounds read low 1.01 | S. cerevisiae deletion strains, locus YOR069W, strain VPS5, active compounds read low 1.01 | S. cerevisiae deletion strains, locus YOR070C, strain gyp1, active compounds read low 0.999 | S. cerevisiae deletion strains, locus YOR080W, strain dia2, active compounds read low 0.997 | S. cerevisiae deletion strains, locus YOR083W, strain WHI5 (second series), active compounds read low 1 | S. cerevisiae deletion strains, locus YOR083W, strain WHI5, active compounds read low 1.03 | S. cerevisiae deletion strains, locus YOR106W, strain vam3, active compounds read low 1.02 | S. cerevisiae deletion strains, locus YOR136W, strain idh2, active compounds read low 0.998 | S. cerevisiae deletion strains, locus YOR144C, strain elg1, active compounds read low 1 | S. cerevisiae deletion strains, locus YOR184W, strain ser1, active compounds read low 0.984 | S. cerevisiae deletion strains, locus YOR231W, strain MKK1, active compounds read low 0.984 | S. cerevisiae deletion strains, locus YOR265W, strain rbl2, active compounds read low 1 | S. cerevisiae deletion strains, locus YOR270C, strain vph1, active compounds read low 0.998 | S. cerevisiae deletion strains, locus YOR290C, strain snf2, active compounds read low 0.993 | S. cerevisiae deletion strains, locus YOR316C, strain cot1, active compounds read low 1 | S. cerevisiae deletion strains, locus YPL051W, strain arl3, active compounds read low 0.998 | S. cerevisiae deletion strains, locus YPL055C, strain LGE1, active compounds read low 0.983 | S. cerevisiae deletion strains, locus YPL078C, strain atp4, active compounds read low 0.998 | S. cerevisiae deletion strains, locus YPL106C, strain sse1, active compounds read low 1 | S. cerevisiae deletion strains, locus YPL240C, strain hsp82, active compounds read low 1.01 | S. cerevisiae deletion strains, locus YPL241C, strain CIN2, active compounds read low 1.01 | S. cerevisiae deletion strains, locus YPL256C, strain CLN2, active compounds read low 1.02 | S. cerevisiae deletion strains, locus YPR119W, strain clb2, active compounds read low 0.99 | S. cerevisiae deletion strains, locus YPR141C, strain kar3, active compounds read low 0.988 | S. cerevisiae deletion strains, locus YPR163C, strain tif3, active compounds read low 0.974 | S. cerevisiae deletion strains, locus YPR167C, strain met16, active compounds read low 0.991 | S. cerevisiae deletion strains, strain wtn01, active compounds read low 0.985 | S. cerevisiae strains, strain wild type, active compounds read low 1.01
